“And” between values parts separate entries of the source, which are not always exact repeats. Equal values may be shown once. Inconclusive results are not listed. The source holds several records for some structures; these can differ, active in one and inactive in another. The source made the active and inactive calls. Unless noted, calls follow the shape of the dose curve; as a rule, active = well fitted curve in the direction sought with a large enough effect in the repeat runs; inconclusive = weak or mixed curves; inactive = no such curve, though single readings can be large; an effect the other way counts as inactive or inconclusive.
Experiments:
[1] = qHTS assay to test for compound auto fluorescence at 535 nm (green) in HEK293 cells (AID 720680)
[2] = qHTS assay to test for compound auto fluorescence at 460 nm (blue) in HEK293 cell free culture (AID 720681)
In short: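 Blue fluorescence (Ex 405/Em 460 nm, triamterene-equivalent) was read immediately after pin transfer of compound or DMSO into medium (DMEM, 10% FBS) without cells.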

[3] = qHTS assay to test for compound auto fluorescence at 535 nm (green) in HEK293 cell free culture (AID 720682)
In short: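 Compounds were pin-transferred into cell-free DMEM with 10% FBS, and green fluorescence was read at excitation 485 nm and emission 535 nm. Intensities were expressed as fluorescein-equivalent values.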

[4] = qHTS assay to test for compound auto fluorescence at 590 nm (red) in HEK293 cell free culture (AID 720683)
In short: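 Red-channel autofluorescence of compounds in culture medium (DMEM, 10% FBS), no cells, measured at 540/590 nm. Rose Bengal sodium is the reference fluorophore for equivalence.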

[5] = qHTS assay to test for compound auto fluorescence at 590 nm (red) in HepG2 cell free culture (AID 720684)
In short: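 Plate contents were MEM with 10% FBS plus test compound or DMSO, no cells. Fluorescence was recorded with 540 nm excitation and 590 nm emission.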

[6] = qHTS assay to test for compound auto fluorescence at 460 nm (blue) in HepG2 cell free culture (AID 720685)
In short: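 Compound (23 nL) or DMSO pinned into cell-free MEM with 10% FBS; blue fluorescence read at 405/460 nm excitation/emission, expressed as auto-fluorescence equivalency to triamterene.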

[7] = qHTS assay to test for compound auto fluorescence at 535 nm (green) in HepG2 cell free culture (AID 720686)
[8] = qHTS assay to test for compound auto fluorescence at 460 nm (blue) in HepG2 cells (AID 720687)
In short: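 Blue-channel autofluorescence (Ex/Em 405/460 nm, triamterene-equivalent) was measured after 1 hr compound exposure at 37 C, 5% CO2. Cells were HepG2, plated overnight at 37 C in MEM plus 10% FBS.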

[9] = biological target: Glucocorticoid receptor (Homo sapiens) (UniProt P04150); assay: qHTS assay to identify small molecule agonists of the glucocorticoid receptor (GR) signaling pathway (AID 720691; active = well fitted activation curve with a large enough effect in the signal ratio in the repeat runs, not every such curve was filed as active; the % refers to the signal ratio); conditions: GR-bla HeLa, beta-lactamase reporter ratio, 18 h; activation: at 62.4 µM (top of the series) unless noted
In short: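 Fluorescence intensity from LiveBLAzer B/G FRET substrate (2 h, room temperature) reports beta-lactamase expression driven by the glucocorticoid response element in GR-bla HeLa cells after 18 h compound exposure at 37 C.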

[10] = biological target: Glucocorticoid receptor (Homo sapiens) (UniProt P04150); assay: qHTS assay to identify small molecule antagonists of the glucocorticoid receptor (GR) signaling pathway (AID 720692; active = well fitted inhibition curve with a large enough effect in the signal ratio in the repeat runs, not every such curve was filed as active; the % refers to the signal ratio)
In short: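 HeLa GR-bla cells; cmpd + dex 5 nM final, 18 h 37 C; LiveBLAzer B/G FRET substrate 2 h RT; fluorescence intensity read. Antagonist mode, qHTS.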

[11] = qHTS assay to identify small molecule antagonists of the glucocorticoid receptor (GR) signaling pathway - cell viability counter screen (AID 720693); also: nearly all actives have a fitted effect of over 55% in size
[12] = qHTS assay for identifying genotoxic compounds that show differential cytotoxicity against isogenic chicken DT40 cell lines with known DNA damage response pathways - wild type cell line (AID 743012); also: nearly all actives have a fitted effect of over 60% in size; also: potency is read from the fitted curve at half-maximal effect
In short: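 Wild type DT40, 300 cells/well, ~0.5 h settle at 37 C/5% CO2; compounds in DMSO added by pintool; 40 h at 37 C/5% CO2; CellTiter-Glo, 30 min RT; luminescence.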

[13] = qHTS assay for identifying genotoxic compounds that show differential cytotoxicity against isogenic chicken DT40 cell lines with known DNA damage response pathways - Rev3 mutant cell line (AID 743014); also: nearly all actives have a fitted effect of over 55% in size; also: potency is read from the fitted curve at half-maximal effect
[14] = qHTS assay for identifying genotoxic compounds that show differential cytotoxicity against isogenic chicken DT40 cell lines with known DNA damage response pathways - Rad54/Ku70 mutant cell line (AID 743015); also: nearly all actives have a fitted effect of over 60% in size; also: potency is read from the fitted curve at half-maximal effect
[15] = qHTS assay to identify small molecule antagonists of the androgen receptor (AR) signaling pathway - cell viability counter screen (AID 743033; also: nearly all actives have a fitted effect of over 45% in size; also: potency is read from the fitted curve at half-maximal effect)
[16] = qHTS assay to identify small molecule antagonists of the androgen receptor (AR) signaling pathway using the MDA cell line - cell viability counter screen (AID 743041; also: nearly all actives have a fitted effect of over 45% in size)
In short: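 R1881-driven MDA-kb2 AR-luc cells, 3,000/well, were dosed with library compounds for 16 h; cell health came from CellTiter-Fluor fluorescence in the reporter wells.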

[17] = biological target: Androgen receptor (Homo sapiens) (UniProt P10275); assay: qHTS assay to identify small molecule antagonists of the androgen receptor (AR) signaling pathway (AID 743035; active = well fitted inhibition curve with a large enough effect in the signal ratio in the repeat runs, not every such curve was filed as active; the % refers to the signal ratio)
In short: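 Fluorescence from a beta-lactamase FRET substrate (LiveBLAzer B/G, 2 h, room temperature) measured inhibition of R1881-stimulated signaling in GeneBLAzer AR-UAS-bla HEK293 cells exposed to compound for 16 h at 37C.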

[18] = biological target: Androgen receptor (Homo sapiens) (UniProt P10275); assay: qHTS assay to identify small molecule agonists of the androgen receptor (AR) signaling pathway (AID 743036; active = well fitted activation curve with a large enough effect in the signal ratio in the repeat runs, with a control signal flat, not every such curve was filed as active; the % refers to the signal ratio)
In short: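 Activation was read as beta-lactamase FRET signal from LiveBLAzer B/G substrate, added for 2 h at room temperature. Before that, GeneBLAzer AR-UAS-bla GripTite (HEK293) cells had 16 h compound exposure at 37C.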

[19] = biological target: Androgen receptor (Homo sapiens) (UniProt P10275); assay: qHTS assay to identify small molecule agonists of the androgen receptor (AR) signaling pathway using the MDA cell line (AID 743040; also: nearly all actives have a fitted effect of over 20% in size)
In short: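 After a 5 h incubation at 37C and 0% CO2, MDA-kb2 reporter cells were dosed with compounds in DMSO and kept 16 h under the same conditions. Luciferase activity was then read as luminescence with ONE-Glo.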

[20] = biological target: Androgen receptor (Homo sapiens) (UniProt P10275); assay: qHTS assay to identify small molecule antagonists of the androgen receptor (AR) signaling pathway using the MDA cell line (AID 743042; also: nearly all actives have a fitted effect of over 55% in size)
In short: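 Antagonist mode: compounds plus R1881 agonist added to MDA-kb2 AR-luc cells, incubated 16 h at 37C. Luciferase reporter luminescence quantified, with multiplexed CellTiter-Fluor readout for cell viability.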

Measured: Potency

Sequence of Glucocorticoid receptor (Homo sapiens) (P04150 whole entry, looked up): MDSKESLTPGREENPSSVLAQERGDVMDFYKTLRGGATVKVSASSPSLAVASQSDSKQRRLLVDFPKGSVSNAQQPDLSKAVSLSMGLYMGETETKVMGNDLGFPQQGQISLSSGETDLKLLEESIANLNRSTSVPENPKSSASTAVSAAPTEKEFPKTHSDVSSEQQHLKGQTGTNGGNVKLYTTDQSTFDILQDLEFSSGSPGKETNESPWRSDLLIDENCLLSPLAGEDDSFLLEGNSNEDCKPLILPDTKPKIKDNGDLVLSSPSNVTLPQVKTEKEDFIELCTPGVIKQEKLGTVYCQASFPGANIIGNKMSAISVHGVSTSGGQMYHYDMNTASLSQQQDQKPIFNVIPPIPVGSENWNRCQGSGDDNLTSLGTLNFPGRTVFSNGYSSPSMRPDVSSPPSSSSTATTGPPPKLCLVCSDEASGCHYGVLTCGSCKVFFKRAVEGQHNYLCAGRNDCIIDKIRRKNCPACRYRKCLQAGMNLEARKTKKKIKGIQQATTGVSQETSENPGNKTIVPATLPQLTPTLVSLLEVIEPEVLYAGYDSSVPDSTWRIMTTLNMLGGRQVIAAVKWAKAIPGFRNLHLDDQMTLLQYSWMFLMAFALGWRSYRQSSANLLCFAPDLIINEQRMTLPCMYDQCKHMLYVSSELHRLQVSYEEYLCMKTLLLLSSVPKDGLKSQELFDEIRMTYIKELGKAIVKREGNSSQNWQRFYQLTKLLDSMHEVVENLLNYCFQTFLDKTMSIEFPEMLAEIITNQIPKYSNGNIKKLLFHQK
Sequence of Androgen receptor (Homo sapiens) (P10275 whole entry, looked up): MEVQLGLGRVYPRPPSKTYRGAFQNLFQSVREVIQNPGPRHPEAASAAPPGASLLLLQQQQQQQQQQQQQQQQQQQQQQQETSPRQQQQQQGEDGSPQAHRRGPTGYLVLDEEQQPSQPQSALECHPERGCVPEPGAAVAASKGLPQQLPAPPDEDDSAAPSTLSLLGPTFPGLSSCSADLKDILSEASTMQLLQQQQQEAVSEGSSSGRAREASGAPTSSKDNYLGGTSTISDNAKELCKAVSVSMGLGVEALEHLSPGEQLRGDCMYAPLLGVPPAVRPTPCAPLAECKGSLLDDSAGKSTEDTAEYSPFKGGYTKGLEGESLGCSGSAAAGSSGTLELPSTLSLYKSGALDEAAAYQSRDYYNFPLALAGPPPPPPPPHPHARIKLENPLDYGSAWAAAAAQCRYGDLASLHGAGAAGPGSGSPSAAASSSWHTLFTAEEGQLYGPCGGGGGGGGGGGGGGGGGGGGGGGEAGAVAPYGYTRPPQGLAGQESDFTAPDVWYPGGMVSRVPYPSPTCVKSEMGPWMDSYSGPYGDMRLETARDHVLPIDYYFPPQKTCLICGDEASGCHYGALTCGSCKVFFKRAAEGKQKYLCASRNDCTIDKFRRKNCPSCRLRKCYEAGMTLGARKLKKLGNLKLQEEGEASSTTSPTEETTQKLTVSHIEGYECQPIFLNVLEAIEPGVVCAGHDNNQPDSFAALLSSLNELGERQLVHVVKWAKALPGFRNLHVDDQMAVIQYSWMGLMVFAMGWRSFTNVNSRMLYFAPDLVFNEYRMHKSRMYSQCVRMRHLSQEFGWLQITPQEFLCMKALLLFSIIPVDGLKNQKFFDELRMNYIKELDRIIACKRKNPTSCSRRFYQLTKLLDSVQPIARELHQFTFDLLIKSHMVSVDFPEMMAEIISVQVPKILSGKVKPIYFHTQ

CCCCCCC(C)(C)S
not listed: [17] | [18] | [19] | [20]
inactive: all other assays above

Cc1ccc(N)c(S(=O)(=O)O)c1
not listed: [17] | [18] | [19] | [20]
inactive: all other assays above

CNC[C@H](O)[C@@H](O)[C@H](O)[C@H](O)CO
not listed: [9] | [10] | [17] | [18] | [19] | [20]
inactive: all other assays above

C=C(C#N)C(=O)OCC
inactive and 24.3 µM (active): [14]
inactive and 43.3 µM (active): [12] | [13]
not listed: [17] | [18] | [19] | [20]
inactive: all other assays above

C[C@@H](O)[C@H]1C(=O)N2C(C(=O)O)=C(S[C@@H]3CN[C@H](C(=O)N(C)C)C3)[C@H](C)[C@H]12
not listed: [10] | [13] | [17] | [18] | [19] | [20]
inactive: all other assays above

CS(=O)(=O)Nc1ccc([N+](=O)[O-])cc1Oc1ccccc1
not listed: [9] | [10] | [17] | [18] | [19] | [20]
inactive: all other assays above

NC(=O)/N=N/C(N)=O
not listed: [17] | [18] | [19] | [20]
inactive: all other assays above

COC(=O)c1ccc(C(=O)OC)cc1
not listed: [9] | [10] | [17] | [18] | [19] | [20]
inactive: all other assays above

O=C(O)c1cc(-c2ccccc2)nc2ccccc12
not listed: [8]
inactive: all other assays above

CCCCC/C=C\C/C=C\CCCCCCCC(=O)OC
active: [12] 30.6 µM | [13] 30.6 µM | [14] 21.7 µM
not listed: [9] | [10] | [17] | [18] | [19] | [20]
inactive: all other assays above

CCOC(=O)[C@H](CCc1ccccc1)N[C@@H](C)C(=O)N1Cc2ccccc2C[C@H]1C(=O)O
inactive and 61.6 µM (active): [13]
not listed: [17] | [18] | [19] | [20]
inactive: all other assays above

CCCCNC(N)=O
not listed: [17] | [18] | [19] | [20]
inactive: all other assays above

O=C1N=C(O)CN1/N=C/c1ccc(-c2ccc([N+](=O)[O-])cc2)o1
inactive and 68.6 µM (active): [13]
active: [12] 61.1 µM | [14] 26.6 µM and 27.3 µM
not listed: [16] | [17] | [18] | [19] | [20]
inactive: all other assays above

CCCCCCCCCC(=O)O
61.2 µM (active) and inactive: [14]
inactive and 55 µM (active): [15]
not listed: [13]
inactive: all other assays above

CCOC(=O)/C=C\C(=O)OCC
not listed: [17] | [18] | [19] | [20]
inactive: all other assays above

— PubChem BioAssay (Tox21)
